High-throughput results deposited in PubChem BioAssay by several laboratories.
Efflux pump mplx: inhibitors of Candida antifungal efflux pumps expressed in yeast; S. cerevisiae Candida pump triplex, Nile Red efflux; 330,000 compounds, 0.44% hits; inhibition, % at 10 µM;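 active = plate passing quality check with inhibition over a set limit, or well fluorescence over plate mean plus 4 SD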;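 note: Nile Red retained in pooled yeast measured as flow cytometry median fluorescence; 0% = buffer negative control and 100% = Enniatin B positive control; higher means more Nile Red kept so more efflux inhibition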
SKN-1 block: C. elegans SKN-1 inhibition. C. elegans VP596 Pgst-4::GFP/RFP ratio, acrylamide-induced, 24 h. inhibition, % at 21.8 µM. 360,000 compounds, 0.49% hits. AID 624304;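 active = interference check ratio from 0.5 to 1.5 plus GFP to RFP signal ratio inhibition reaching or exceeding a fixed threshold, cut at about 30% in these data, passing the limit was not always enough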
SUMO Mot1 rescue: SUMOylation pathway inhibition by Mot1-301 growth rescue | S. cerevisiae Mot1-301 growth rescue, ATP luminescence, 38.5C; percent above DMSO median, 100 means doubled | growth rescue, % at 18.8 µM | 320,000 compounds, 1% hits | AID 2716;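 active = every valid replicate shows activation above 250% relative to neutral control wells; inactive = the rest, any valid replicate at or below 250%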;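 note: OY570 slx delta 5 strain wells were the positive control but not used for scaling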
sPLA2-III inh: Inhibits HGIII-sPLA2 liposome hydrolysis, primary screen; Q9NZ20; QFRET BODIPY PC-A2 liposome hydrolysis, fluorescence; inhibition, % at 12.2 µM; 370,000 compounds, 0.56% hits; AID 743126;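 active = inhibition above mean plus 3 SD of compounds lying within the high and low control bounds, cut at about 19% in these data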;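 note: 0% = median of test compound wells and 100% = no enzyme DMSO wells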
Target sequence (Q9NZ20 whole entry, looked up): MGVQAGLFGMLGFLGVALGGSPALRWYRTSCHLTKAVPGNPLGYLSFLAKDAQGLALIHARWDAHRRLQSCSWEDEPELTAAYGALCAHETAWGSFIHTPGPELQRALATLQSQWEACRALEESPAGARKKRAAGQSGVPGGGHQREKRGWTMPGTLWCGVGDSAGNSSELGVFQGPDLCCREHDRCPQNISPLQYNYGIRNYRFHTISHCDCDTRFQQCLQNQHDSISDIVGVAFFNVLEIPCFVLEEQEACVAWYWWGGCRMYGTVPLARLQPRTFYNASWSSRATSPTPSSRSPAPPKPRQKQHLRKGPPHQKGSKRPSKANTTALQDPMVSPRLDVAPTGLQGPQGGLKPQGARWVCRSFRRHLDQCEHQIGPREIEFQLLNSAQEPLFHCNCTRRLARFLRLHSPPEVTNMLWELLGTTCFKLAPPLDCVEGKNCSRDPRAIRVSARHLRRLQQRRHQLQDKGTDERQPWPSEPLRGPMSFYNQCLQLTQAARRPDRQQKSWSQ
Mot1 SUMO dose: yeast SUMO pathway inhibition in dose response. shares compounds with SUMO Mot1 rescue. S. cerevisiae Mot1-301 galactose growth, ATP luminescence, 24 h; -100 = growth of slx-deleted rescue strain. growth activity, percent, % at 42 µM. 2,300 tested, under 10 active. AID 493004;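 active = Signal drops as the depositor expects, and the fitted half-maximal dose is no more than ten times the top valid tested dose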;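 note: more negative values mean stronger growth rescue toward the control strain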
An asterisk follows results filed as active; / = not tested or not shown; + = active, no number; [ ] = remark or other dose. Rows were chosen to be rich in hits. Some 2.2% of all compounds tested hit in one or more screens of this group.

SMILES	Efflux pump mplx	SKN-1 block	SUMO Mot1 rescue	sPLA2-III inh	Mot1 SUMO dose
C=C(C)C(=O)OC1(C(F)(F)F)Oc2cc(C)ccc2NC1=O (centres undefined)	0.0	5.1	363.2*	-9.8	-1.5
CCN(CC)CCCN1C(=O)C(=O)/C(=C(/O)c2ccccc2)C1c1cc(OC)ccc1OC (centres undefined)	0.0	0.6	684.5*	0.2	-0.5
O=C(COc1ccc(Cl)cc1)N1CCN(S(=O)(=O)c2cc(F)ccc2F)CC1	/	-5.3	/	1.8	/
Cc1cccc2nc(-c3ccco3)c(Nc3ccccc3)n12	-0.1	-0.5	11.2	-0.7	/
Cc1ccc2cc(NC(=O)c3ccc(C(C)(C)C)cc3)ccc2n1	0.1	28.1	27.7	1.9	/
O=C(O)CCC(=O)Nc1cccc(C(=O)Nc2cccc(Cl)c2)c1	0.0	-26.3	-2.4	7.3	/
C=CCSc1nnc2c(n1)[nH]c1c(C)cccc12	-0.7	17.2	531.7*	-1.4	-1.1
CCCCSCCCNC(=O)Nc1cccc(OC)c1	0.0	9.4	548.8*	1.6	-0.8
CC(=O)NC(CC(C)C)C(=O)NC(CO)C(=O)NC(CCC(=O)O)C(=O)NC(C)C(=O)NC(CC(C)C)C(N)=O (centres undefined)	0.2	22.4	782.3*	-0.9	0.4
O=C(CCl)N(Cc1cc(=O)[nH]c2ccccc12)c1ccccc1	-0.2	8.3	490.8*	3.6	0.1
CC(Oc1ccc(Br)cc1)C(=O)Nc1cc(S(=O)(=O)N2CCOCC2)ccc1N1CCCC1 (centres undefined)	0.1	19.9	-0.2	11.1	/
CCc1ccc(NC(=S)N(Cc2cccc(Br)c2)CC2CCC(C(=O)O)CC2)cc1 (centres undefined)	0.4	3.7	591.5*	-9.0	-0.9
COc1ccc(CN(CC(=O)NCc2ccco2)C(=O)CCC(=O)Nc2nccs2)cc1	0.1	-29.6	868.1*	-4.3	0.1
CCOCCCNC(=O)CN(Cc1ccc(Cl)cc1)S(C)(=O)=O	-0.2	8.4	5.1	10.0	/
Cc1c(/C=N/NC(=O)C(C)(C)Oc2ccc(Cl)cc2)cnn1C	-0.1	4.5	-25.3	-2.6	/
Fc1ccc2nc(C3CCN(Cc4nc(CC5CC5)no4)CC3)[nH]c2c1	0.2	1.4	459.6*	2.7	0.1
CCNC(=S)NNC(=O)c1ccc(=O)n(Cc2ccccc2)c1	0.5	-6.6	833.6*	2.8	0.3
O=C(/C=C/[C@H]1O[C@@H](n2ccc(=O)[nH]c2=O)[C@H](O)[C@@H]1O)NC(c1ccccc1)c1ccccc1	/	-3.3	/	9.0	/
Cc1cc(C)cc(CC(=O)N2CCC2(C)C(=O)NS(=O)(=O)c2ccccc2Cl)c1 (centres undefined)	/	16.7	/	-1.3	/
CCCCCCCCN1C(=O)[C@@H](CC(=O)NCCCOCCCC)C[C@@]2(C(=O)OC)C1=C[C@H](COCc1ccccc1)O[C@@H]2C	/	/	/	-16.2	/
O=C(CN1CCc2ccccc21)NN1CC(=O)N(c2ccc(Cl)cc2)CC1=O	0.0	-3.2	483.7*	-13.8	-0.7
COc1ccc(/C=C(/C#N)S(=O)(=O)c2ccc(C)cc2)cc1	0.0	-8.1	+	-14.6	0.2[21 µM]
CC(=O)c1c(Nc2cccc(F)c2)oc(C)cc1=O	0.0	8.8	951.5*	-6.2	-0.2
Cc1[nH]c(=S)c(C#N)c2c1CCCC2	0.1	-13.2	8.1	-0.9	/
COc1ccc(-c2cc(C(=O)N3CC4(C)CC3CC(C)(C)C4)no2)cc1 (centres undefined)	0.6	4.8	-1.0	6.8	/
SMILES	Efflux pump mplx	SKN-1 block	SUMO Mot1 rescue	sPLA2-III inh	Mot1 SUMO dose
Clc1ccc([C@H]2OC[C@@]3(CNCc4ccccn4)CS[C@H](c4ccc(Cl)cc4)N23)cc1	/	/	/	1.1	/
O=C(CNC1CCCCC1)Nc1ccc(Cl)cc1	-0.1	16.0	-4.1	-4.2	/
Cc1nc(CCNC(=O)c2ccccc2)cs1	0.1	-0.4	641.2*	1.5	0.2
COc1ccc(C)cc1S(=O)(=O)N1CCCC(C(=O)N2CCN(c3ccccc3)CC2)C1 (centres undefined)	0.1	-3.0	-8.7	-12.8	/
COc1ccc(NC(=S)NC(=O)C2CCC2)cc1	0.2	9.3	555.1*	10.9	-0.7
CCOc1ccc(-c2nnn(CC(=O)NCc3ccco3)n2)cc1	0.0	-14.1	0.1	-9.7	/
COc1ccc(-c2cc(CS(=O)(=O)c3ccccc3)on2)cc1	-0.1	5.2	-2.9	-7.4	/
Oc1ccc(/C=C/c2ccc3ccccc3n2)cc1	-0.1	25.2	-58.3	-21.7	/
O=C(Nc1sc2c(c1C(=O)O)CCCC2)c1ccccc1Cl	-0.2	34.6	-9.1	-4.2	/
O=C(C1CCN(C2CC(=O)N(c3cccc(Cl)c3)C2=O)CC1)N1CCCC1 (centres undefined)	0.3	-1.6	416.8*	1.8	-1.0
